Among the data in PubChem BioAssay (EPA / NIEHS) are outcome and AC50 values, retold here.

Molecules are shown by their SMILES. Activity calls are given as the source filed them. How the source made its calls: active means hit-call score of the fitted dose curve at least 0.9, where 1 is the maximum; inactive means score below 0.9.

A short description of the assay: BSK_SAg_SRB: Viability Assessment in the BioMAP Diversity Plus: SAg Assay (AID 2283096).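 Further: hits may be either gain or loss of signal compared with DMSO.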 The settings on record: primary human HUVEC with PBMC. On the procedure:
BSK_SAg is a cell-based, multiplexed-readout assay that uses umbilical vein endothelium and peripheral blood mononuclear cells, a human vascular primary cell co-culture, with measurements taken at 24 hours after chemical dosing in a 96-well plate.BSK_SAg_SRB is an assay component measured in the BSK_SAg assay. It measures protein content, a form of viability reporter, as detected with absorbance signals by Sulforhodamine staining technology.Data from the assay component BSK_SAg_SRB was analyzed into 1 assay endpoint. This assay endpoint, BSK_SAg_SRB, was analyzed with bidirectional fitting relative to DMSO as the negative control and baseline of activity. Using a type of viability reporter, gain or loss-of-signal activity can be used to understand changes in the signaling. Furthermore, this assay endpoint can be referred to as a primary readout, because this assay has produced multiple assay endpoints where this one serves a signaling function. To generalize the intended target to other relatable targets, this assay endpoint is annotated to the cell morphology intended target family, where the subfamily is cell conformation.
The levels of cell surface (or secreted, indicated by the prefix "s") biomarker endpoints were measured by ELISA. Overt cytotoxicity to cells in confluent adherent cultures (all systems other than the BT system) was assessed by measuring total protein levels using sulforhodamine B (SRB) staining in parallel cultures at the time of biomarker measurements, indicated as SRB endpoints. For proliferation assays for adherent cell types, individual cell types are cultured at sub-confluence and relative cell numbers quantified by SRB staining at time points optimized for each system (48 h: 3C and CASM3C systems; 72 h: BT and HDF3CGF systems; 96 h: SAg system). SRB was performed by staining cells with 0.1% SRB after fixation with 10% TCA and reading wells at 560 nm.Viability and proliferation of PBMC (T cells) was quantified by Alamar Blue reduction for the SAg and BT systems. For PBMC viability (referred to as PBMC Cytotoxicity within the assay endpoint names), cells were plated (75,000/well in a 96-well plate) and then chemical samples added for 1 h before addition of activators, SEB and TSST-1 (20 ng/mL final concentration each). Cells were incubated for 90 h. Then, Alamar Blue (20 uL/well) (Invitrogen, Cat DAL1100) was added for 6 h, and the plates were read with a fluorescence microplate reader at 546/580 nm (excitation/emission). For PBMC proliferation, cells were plated and activated as above but incubated for only 16 h prior to addition of Alamar Blue. Plates were read after 6 h.
In the case of `CNC(=O)[C@H]1O[C@@H](n2cnc3c(NCc4cc(Cl)ccc4OCc4cc(C)no4)ncnc32)[C@H](O)[C@@H]1N`, the outcome was inactive.

Take `Nc1ccccc1N`: the outcome was inactive.

As to `C[C@]12C=CC(=O)C=C1CC[C@@H]1[C@@H]2C(=O)C[C@@]2(C)[C@H]1CC[C@]2(O)C(=O)CO`, the outcome was inactive.

Take `Cc1nc(C)nc(N2C[C@@H](C)N(c3ccnc([C@@H](C)O)n3)[C@@H](C)C2)n1`: the outcome was inactive.

For the compound `Cc1ccc(N(C)C)cc1`, the result was inactive.

On to `O=C(O)CCCCC(=O)O`, for which the result was inactive.

Take `Oc1ccc2ccccc2c1N=Nc1ccccc1`: the outcome was inactive.

Consider `Cc1ccc(C)c(C)c1`, for which the result was inactive.

Consider `Nc1nc(N)c2nc(CNc3ccc(C(=O)N[C@@H](CCC(=O)O)C(=O)O)cc3)cnc2n1`, for which the result was inactive.

Turning to `CC(=O)C(C)=CC1C(C)=CCCC1(C)C` (stereo not given), the outcome was inactive.

As to `CCCCCCCC=O`, the outcome was inactive.

For `CCCCCCCCCCCCCO`, the AC50 is 37.5 µM (active).

On to `CCCCCCCCCCCCCCCCCC(=O)O`, for which the outcome was inactive.

Regarding `CCOC(=O)CCC(=O)OCC`, the result was inactive.

In the case of `C=CCc1ccc(O)c(OC)c1`, the result was inactive.

`COCCOCCOC`: the result was inactive.

Turning to `C=CCOC(=O)c1ccccc1C(=O)OCC=C`, the outcome was inactive.

Regarding `COc1ccc(C)cc1N`, the result was inactive.

Take `Oc1ccc2c(c1)OC[C@@H](N1CCC(O)(c3ccc(F)cc3)CC1)[C@H]2O`: the outcome was inactive.

In the case of `CCOc1ccc2c(c1)C(C)=CC(C)(C)N2`, the outcome was inactive.

For the compound `O=c1[nH]cc(F)c(=O)[nH]1`, the outcome was inactive.

On to `NC(=O)Cn1c(=O)cc(CCN2CCN(c3nccc4sccc34)CC2)c2ccc(F)cc21`, for which the outcome was inactive.

As to `O=C(O)Cc1ccccc1Nc1c(Cl)cccc1Cl`, the result was inactive.

As for `CCCCCC(=O)O`, the outcome was inactive.

In the case of `C1CCC(SSC2CCCCC2)CC1`, the result was inactive.

`CCCCOC(=O)CCCCCCCCC(=O)OCCCC`: the result was inactive.

Consider `CN1CCCC1=O`, for which the outcome was inactive.

`Cc1cccc([N+](=O)[O-])c1C`: the result was inactive.

Turning to `COc1cc(-c2nc(NC(=O)c3cc4cc(C)cc(C)c4n3CC(=O)O)sc2CCC2CCCCC2)c(OC)cc1Cl`, the AC50 was 3.85 µM (active).

For `C[Si]1(C)O[Si](C)(C)O[Si](C)(C)O[Si](C)(C)O1`, the outcome was inactive.

`Cc1ccccc1Cl`: the outcome was inactive.

As to `O=c1c(O)c(-c2ccc(O)c(O)c2)oc2cc(O)cc(O)c12`, the AC50 is 31 µM (active).

As for `CCCCCCC(=O)OCC`, the outcome was inactive.

On to `Cc1ccc(Cl)cc1`, for which the result was inactive.

In the case of `CCCCC(CC)COC(=O)CC(C(=O)OCC(CC)CCCC)S(=O)(=O)O` (stereo not given), the AC50 was 36.2 µM (active).

In the case of `COCCOC[C@H](CC1(C(=O)NC2CCC(C(=O)O)CC2)CCCC1)C(=O)Oc1ccc2c(c1)CCC2` (stereo not given in full), the result was inactive.

With `CC=Cc1ccc(O)c(OC)c1`, the outcome was inactive.

For `CC1(C)NC(=O)NC1=O`, the result was inactive.

Regarding `Clc1cc(Cl)c(Cl)cc1Cl`, the result was inactive.

In the case of `COc1ccc2c(c1)c(CC(=O)O)c(C)n2C(=O)c1ccc(Cl)cc1`, the outcome was inactive.

As a reminder, the AC50 is the concentration giving half of the maximal activity seen.
